# Screening results deposited in PubChem BioAssay by National Center for Advancing Translational Sciences (NCATS).
# IDH1 R132H inh: qHTS for Inhibitors of mutant isocitrate dehydrogenase 1 (IDH1): qHTS. Isocitrate dehydrogenase [NADP] cytoplasmic (Homo sapiens), O75874. IDH1-R132H enzyme, NADPH consumption, diaphorase/resazurin fluorescence. Potency, µM (top dose mostly 76.6 µM), usual class: inhibitors. hit rate 0.093% among 390,000. AID 602179, 2012; note: nearly all actives have a fitted effect of over 65% in size
#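 IDH1-R132H (0.5 ug/mL dispensed) in pH 7.5 Tris buffer was preincubated 30 min with compound, then given a substrate mix of 0.016 mM NADPH and 2 mM alpha-KG for 80 min at room temperature; remaining NADPH was read by diaphorase/resazurin fluorescence.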
# rTrxR1 inhibitor: qHTS Assay for Inhibitors of Mammalian Selenoprotein Thioredoxin Reductase 1 (TrxR1): qHTS | Thioredoxin reductase 1, cytoplasmic (Rattus norvegicus), O89049 | recombinant rTrxR1, NADPH fluorescence consumption, selenite substrate | Potency, µM (series often up to 114 µM), hits mostly inhibitors | hit rate 1% among 390,000 | AID 588453, 2011; note: nearly all actives have a fitted effect of over 65% in size
#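 Rat TrxR1 (90 nM in the dispensed reagent) was pre-reduced with 400 uM NADPH for 5 min at room temperature, then incubated with compound for 15 min. After 400 uM selenite was added, NADPH fluorescence (Ex 340/Em 450 nm) was followed for 8 min.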
# TrxR1 substrate: qHTS Assay for Substrates of Mammalian Selenoprotein Thioredoxin Reductase 1 (TrxR1): qHTS; Thioredoxin reductase 1, cytoplasmic (Rattus norvegicus), O89049; purified TrxR1 substrate turnover, NADPH consumption readout; Potency, µM (highest dose often 114 µM); hit rate 0.01% among 390,000; note: nearly all actives have a fitted effect of over 50% in size
#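 Rat TrxR1, dispensed at 90 nM, was prereduced with 400 uM NADPH (final) for 5 min at ~22 deg C, then incubated with compound 15 min before 400 uM selenite. A first-read NADPH fluorescence drop versus no-compound background flagged substrates.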
# Glioma ERSR ind: qHTS for Inducers of the Endoplasmic Reticulum Stress Response (ERSR) in Human Glioma: qHTS | U87-MG GRP78 promoter luciferase reporter, 16 h | Potency, µM, hits mostly activators | hit rate 0.02% among 420,000; note: series mostly up to about 76 µM; nearly all actives have a fitted effect of over 35% in size
#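 ERSR induction read as luciferase luminescence (Bright-Glo, 10 min at room temperature) in stably transfected human U87-MG glioma cells exposed to compounds for 16 h, using GRP78 as sensor.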
# 12-LOX inh: Primary qHTS assay for inhibitors of human arachidonate 12S-lipoxygenase (ALOX12): Round 2; Polyunsaturated fatty acid lipoxygenase ALOX12 (Homo sapiens), P18054; purified 12hLO, xylenol orange hydroperoxide absorbance; Potency, µM (top dose mostly 108 µM), most hits filed as inhibitors; hit rate 1.1% among 580,000
# Target sequence (P18054 whole entry, looked up): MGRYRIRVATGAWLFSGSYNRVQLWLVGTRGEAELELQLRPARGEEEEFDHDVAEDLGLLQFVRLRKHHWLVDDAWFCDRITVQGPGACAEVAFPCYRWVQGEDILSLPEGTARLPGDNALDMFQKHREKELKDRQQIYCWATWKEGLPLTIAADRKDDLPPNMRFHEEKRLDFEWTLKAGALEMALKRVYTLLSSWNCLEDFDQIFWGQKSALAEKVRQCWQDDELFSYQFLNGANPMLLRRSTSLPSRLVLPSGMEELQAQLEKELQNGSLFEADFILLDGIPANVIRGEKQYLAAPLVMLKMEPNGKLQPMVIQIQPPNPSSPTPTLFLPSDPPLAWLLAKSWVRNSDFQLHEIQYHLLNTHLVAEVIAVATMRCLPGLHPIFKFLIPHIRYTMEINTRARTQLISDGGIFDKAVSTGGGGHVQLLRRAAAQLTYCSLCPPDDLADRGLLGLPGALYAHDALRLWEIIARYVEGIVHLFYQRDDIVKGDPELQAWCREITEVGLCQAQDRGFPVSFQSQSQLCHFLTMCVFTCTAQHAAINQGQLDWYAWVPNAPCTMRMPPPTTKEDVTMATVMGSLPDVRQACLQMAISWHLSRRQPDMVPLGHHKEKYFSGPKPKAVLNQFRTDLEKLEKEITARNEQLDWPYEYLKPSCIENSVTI
#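 Purified human 12hLO at 150 nM in 25 mM Hepes, 0.01% Triton X-100, pH 7.0, preincubated 15 min at room temperature with compound. Reaction started with 40 uM arachidonic acid, 30 min at room temperature. Hydroperoxide measured by Fe-xylenol orange, 573/405 nm absorbance ratio.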
# Apoferritin bind: qHTS Assay for Identification of Novel General Anesthetics. Potency, µM (titrated, usually from 77.5 µM), usual class: inhibitors. hit rate 0.074% among 350,000. AID 485281, 2010. apoferritin/1-aminoanthracene competitive binding, fluorescence; note: nearly all actives have a fitted effect of over 20% in size
#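 Apoferritin-based anesthetic binding model; compound displacement of fluorescent 1-AMA measured as endpoint fluorescence after 10 minutes at room temperature, scaled to free-ligand and complex controls.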
# Numbers stand for hits; - = inactive; ? = inconclusive; . = no result given; [ ] = remark or other dose. A selection: hits, their analogues and other compounds. The true share with any hit is near 1.7%. Calls come from the whole dose curve; as a rule, active = well fitted curve in the direction sought with a large enough effect; inconclusive = small, poorly fitted or top-dose-only effect, or another doubt; inactive = no such curve, though single readings can be large; an effect the other way counts as inactive or inconclusive.
SMILES,IDH1 R132H inh,rTrxR1 inhibitor,TrxR1 substrate,Glioma ERSR ind,12-LOX inh,Apoferritin bind
Cc1cc2cc(CNC(=S)Nc3ccc(OC(F)F)cc3)ccc2n1C,-,-,-,-,35.5µM,?
N#CC1(Br)C(=N)c2ccccc2CC12CCCCC2 (centres undefined),.,.,.,.,0.56µM,.
CC1=C(C(=O)N(C(C)C)C(C)C)CC(CC(=O)NC(c2ccccc2)c2ccccc2)C(=O)N1CCCN1CCCC1=O (centres undefined),.,.,.,-,-,.
CC(=O)OCC1=C(C(=O)O)N2C(=O)C(NC(=O)Cc3cccs3)C2SC1 (centres undefined),.,.,.,-,.,.
COc1cc(NC(=O)c2ccc3c(c2)NC(=O)CS3)c(OC)cc1Cl,.,.,.,.,-,.
c1ccc(OCc2cc(CC3(NCc4ccco4)COC3)no2)cc1,.,.,.,.,-,.
Cc1[nH]nc2c1C(Cc1ccccc1)C(C#N)=C(N)O2 (centres undefined),-,25.1µM,-,-,-,-
Clc1ccccc1-c1cncnc1NCc1cccs1,.,.,.,-,35µM,.
COC(=O)c1nc(NC(=O)c2cc(OC)c(OC)c(OC)c2)n[nH]1,-,39.8µM,-,-,-,-
O=C(CSc1ccc2ccccc2c1)c1ccc2c(c1)CCC2,.,.,.,.,35.5µM,.
Cc1cccc(CN2CCN(C3CN(Cc4cn(Cc5cccc(C(F)(F)F)c5)nn4)S(=O)(=O)C3)CC2)c1 (centres undefined),.,.,.,.,12.6µM,.
COc1ccccc1CN(CCCO)CC(C#N)CCC#N (centres undefined),.,.,.,.,-,.
O=C(CNS(=O)(=O)Cc1ccccc1)NNc1ccccc1,.,.,.,-,40µM,.
CCOc1ccc(C(=O)CC(C(=O)O)N2CCN(Cc3ccccc3)CC2)cc1 (centres undefined),-,16µM,-,-,.,.
Cc1ccc(NC(=S)NCc2ccc3c(c2)OCO3)c(C)c1,-,-,-,-,39.8µM,-
COc1ccc2cc(C(=O)NCC(=O)Nc3cccc(Cl)c3C)c(C)nc2c1,.,.,.,.,-,.
CC(=O)Nc1ccc(Nc2nc3c(S(=O)(=O)c4cc(C)ccc4C)nnn3c3ccsc23)cc1,-,-,-,-,-,-
COC(=O)c1ccccc1NC(=O)/C(C#N)=C/c1ccc(C)o1,.,.,.,.,-,.
Cc1ccc(C(=O)N2CC3(Cc4ccccc4C(=O)N3)C2)cc1,.,.,.,.,-[6.33 µM],.
O=C(Nc1ccc2oc(-c3ccccc3F)cc(=O)c2c1)c1ccccc1F,.,.,.,.,-,.
CCCCN(Cc1ccccc1)c1ccc(C(=O)O)cc1NS(=O)(=O)c1ccc(CC(C)C)cc1,.,.,.,.,14.1µM,.
CCCNC(=O)N1CCCCC1c1nc(C2CC2)n[nH]1 (centres undefined),.,.,.,.,-,.
CC(C)c1ccc(CNCCCSc2ncccn2)cc1,-,-,-,-,25.1µM,-
CCOC(=O)CCc1c(C)n[nH]c1C,-,-,-,-,-,-
O=C(C[C@H]1C/C=C\C[C@H](NC(=O)OCC2c3ccccc3-c3ccccc32)C(=O)O[C@H](c2ccccc2)CNC1=O)N[C@H](CO)Cc1ccccc1,-,-,-,28.2µM,.,.
SMILES,IDH1 R132H inh,rTrxR1 inhibitor,TrxR1 substrate,Glioma ERSR ind,12-LOX inh,Apoferritin bind
CN(Cc1nc2ccsc2c(=O)[nH]1)C(=O)COc1cccc(F)c1,.,.,.,.,5.01µM,.
COc1ccc(CN2CCN(Cc3c[nH]c4ccccc34)CC2)cc1,-,-,-,-,0.71µM,-
CC(C)c1ccc(-c2noc(CSc3nnc4ccccn34)n2)cc1,.,.,.,.,-,.
COc1ccc(C(=O)OCC(=O)NC(=O)NC2CCCC2)cc1[N+](=O)[O-],-,-,-,-,-,.
Cc1cc(Sc2nc(N)ncc2[N+](=O)[O-])ncn1,-,1.58µM,-,-,-,-
O=C(NCc1ccccc1)N1CCC2(CC1)SCC(=O)N2c1ccc(Cl)cc1,.,.,.,.,-,.
CCc1cccc(NC(=O)N2CCCC(c3noc(COc4ccccc4)n3)C2)c1 (centres undefined),.,.,.,.,-,.
O=C(NC1CCCC1)C(c1ccc(O)cc1)N(CC1CCCO1)C(=O)C1COc2ccccc2O1 (centres undefined),-,-,-,-,-,-
CCCCOc1ccc(C(NC(=O)OCC)NC(=O)OCC)cc1,-,-,-,-,-,-
CN(C)c1ccc(C=C2C=Cc3ccccc32)cc1,-,-,-,-,-,.
CS(=O)(=O)c1ncc(Cl)c(C(=O)Nc2ccc(OC(F)F)cc2)n1,-,39.8µM,-,-,-,-
O=C(O)Cc1c[nH]c2ccccc12,-,-,-,-,?,.
Cc1ccc(N/N=C(\Cc2nc3ccccc3[nH]2)c2ccccc2)cc1,-,79µM,-,-,.,-
Cc1ccc(NC(=S)NNC(=S)Nc2ccc(C)cc2)cc1,-,-,-,-,?,.
O=C(NC1CCCCC1)c1cccs1,-,-,-,-,-,13µM
COc1ccc(NC(=O)c2cc(C)no2)cc1,-,-,-,-,12.6µM,-
